Test results: PubChem BioAssay (NCI)
Compounds without any hit were thinned out: in the full panel of roughly 83,000, 20% have a hit.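 Assay: single dose, 48 h. Readout: percent growth (0 = no net growth; negative = cell death). Active: <10.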 Calls of active or inactive are those of the source.

Tests used:
Assay in all cases: NCI-60 one-dose screen, 48 h (100 = growth as untreated, 0 = no growth, -100 = all killed)
[1] = test system: NCI-H226 lung; settings: 10 µM
[2] = test system: NCI-H322M lung; settings: 10 µM
[3] = test system: HOP-62 NSCLC; settings: 10 µM
[4] = test system: NCI-H460 lung; settings: 10 µM
[5] = test system: A549/ATCC NSCLC; settings: 10 µM
[6] = test system: 786-0 renal; settings: 10 µM
[7] = test system: DU-145 prostate; settings: 10 µM
[8] = test system: SF-268 CNS; settings: 10 µM
[9] = test system: SF-295 CNS; settings: 10 µM
[10] = test system: SF-539 CNS; settings: 10 µM
[11] = test system: HCT-15 colon; settings: 10 µM
[12] = test system: SNB-75 CNS; settings: 10 µM
[13] = test system: SNB-19 CNS; settings: 10 µM
[14] = test system: U251 CNS; settings: 10 µM
[15] = test system: PC-3 prostate; settings: 10 µM
[16] = test system: EKVX NSCLC; settings: 10 µM
[17] = test system: UO-31 renal; settings: 10 µM
[18] = test system: ACHN renal; settings: 10 µM
[19] = test system: HL-60(TB) leukemia; settings: 10 µM unless noted
[20] = test system: CCRF-CEM leukemia; settings: 10 µM

Measured: growth

COC1[C@@H]2C[C@H]3C(C)(C)O[C@@](C/C=C(/C)C(=O)O)(C2=O)[C@]32Oc3c(CC=C(C)C)c4c(c(O)c3C(=O)[C@H]12)C=CC(C)(C)O4 (some centres undefined)
active: [2] -67% | [3] -24.8% | [4] -55.6% | [5] -20.3% | [6] -50.8% | [7] -97.2% | [8] -45.5% | [9] -55.2% | [10] -23% | [11] -43.1% | [12] -24.3% | [13] -69.5% | [14] -91.1% | [15] -18.4% | [16] -46.5% | [17] -69.6% | [18] -71% | [19] -29.8% | [20] -1.89%
inactive: [1] 23%

CC1=C(CN(O)C(N)=O)C2=C(C)C3(CC3)[C@@](C)(O)C(=O)C2=C1
active: [1] -46.8% | [2] 5.16% | [3] -9% | [4] -11.2% | [5] -8.35% | [6] -5.47% | [7] -2.79% | [8] -14.7% | [9] -11.4% | [10] -46.1% | [11] 0.564% | [12] -52.8% | [14] 4.97% | [15] 2.36% | [16] -24.1% | [17] -31.8% | [18] -14.4% | [19] -28.2%
inactive: [13] 16.2% | [20] 94.7%

N#Cc1nc(-c2ccccc2)oc1N1CCC(S(=O)(=O)F)CC1
inactive: [1] 98.4% | [2] 115% | [3] 95.9% | [4] 106% | [5] 102% | [6] 81.5% | [7] 101% | [8] 92.3% | [9] 100% | [10] 91.1% | [11] 103% | [12] 102% | [13] 98.6% | [14] 98.6% | [15] 99.3% | [16] 103% | [17] 86.7% | [18] 94.6% | [19] 98.6% | [20] 100%

CC1=C(CN(O)C(N)=O)C2=C(C)C3(CC3)[C@](C)(O)C(=O)C2=C1
active: [4] 1.16% | [5] 0.401% | [9] 0.35% | [10] -1.94% | [11] 1.38% | [12] -22.2% | [15] 8.93% | [16] 8.16% | [17] -20.3% | [18] -5.65% | [20] 1.19%
inactive: [1] 105% | [2] 26.8% | [3] 11.4% | [6] 14.9% | [7] 10% | [8] 13.6% | [13] 32.5% | [14] 23.8%

CC1=C(CCC=NNC(N)=O)C2=C(C)C3(CC3)[C@@](C)(O)C(=O)C2=C1
active: [1] -41.6% | [2] -16.2% | [3] -55.2% | [4] -29.2% | [5] 4.54% | [6] -37.6% | [7] -9.85% | [8] -17.8% | [9] -6.5% | [10] -58.5% | [11] -16.6% | [12] -63.9% | [13] 3.45% | [14] 4.6% | [15] 1.22% | [16] -12.8% | [17] -29.1% | [18] -10.3% | [19] 5.99%
inactive: [20] 26.6%

CC1=C2C(=C[C@@](C)(COS(C)(=O)=O)[C@@H]2O)C(=O)[C@](C)(O)C12CC2
active: [1] -15.3% | [2] 4.33% | [3] 0.685% | [4] 7.36% | [6] 4.19% | [7] 9.22% | [8] 5.21% | [9] -2.13% | [10] -26.2% | [11] 3.8% | [12] -74.6% | [13] 4.72% | [14] 7.54% | [15] 6.69% | [16] 4.37% | [17] -8.95% | [18] -0.611% | [19] -9.62%
inactive: [5] 11.3% | [20] 11%

O=C(CCCc1ccc(N(CCCl)CCCl)cc1)OCc1ccccc1
inactive: [1] 90.3% | [2] 103% | [3] 84.2% | [4] 53.1% | [5] 78.9% | [6] 99% | [7] 96.7% | [8] 80.4% | [9] 87.7% | [10] 85.2% | [11] 88.6% | [12] 84.9% | [13] 95.9% | [14] 89.2% | [15] 83.2% | [16] 101% | [17] 83.6% | [18] 50.6% | [19] 68.7% | [20] 82.1%

COc1cc2c(O[C@@H]3OC[C@H](OC(C)=O)[C@H](OC(C)=O)[C@H]3O)c3c(c(-c4ccc5c(c4)OCO5)c2cc1OC)C(=O)OC3
active: [1] 2.53% | [9] -43% | [11] 1.41% | [12] 6.09%
inactive: [2] 61.5% | [3] 36.9% | [4] 10.7% | [5] 12.4% | [6] 20% | [7] 43% | [8] 42.4% | [10] 25.6% | [13] 58.7% | [14] 28.5% | [15] 26.5% | [16] 39.5% | [17] 50% | [18] 29% | [19] 26% | [20] 20.1%
